Assay outcomes from PubChem BioAssay.
Rows were chosen to be rich in hits. Some 21% of all compounds tested hit in one or more screens of this group.
DRD3 antagonist – qHTS of D3 Dopamine Receptor Antagonist: qHTS | D3R cells, DiscoveRx beta-arrestin luminescence, antagonist mode; active compounds read low | max response, negative = inhibition, % | 360,000 tested, 2.5% active; in the data active = max response below about -50%; inconclusive = no clear call, values can overlap the other calls; note: % is set by controls: 0 for no effect and ±100 for the full control effect
Target sequence (P35462 whole entry, looked up): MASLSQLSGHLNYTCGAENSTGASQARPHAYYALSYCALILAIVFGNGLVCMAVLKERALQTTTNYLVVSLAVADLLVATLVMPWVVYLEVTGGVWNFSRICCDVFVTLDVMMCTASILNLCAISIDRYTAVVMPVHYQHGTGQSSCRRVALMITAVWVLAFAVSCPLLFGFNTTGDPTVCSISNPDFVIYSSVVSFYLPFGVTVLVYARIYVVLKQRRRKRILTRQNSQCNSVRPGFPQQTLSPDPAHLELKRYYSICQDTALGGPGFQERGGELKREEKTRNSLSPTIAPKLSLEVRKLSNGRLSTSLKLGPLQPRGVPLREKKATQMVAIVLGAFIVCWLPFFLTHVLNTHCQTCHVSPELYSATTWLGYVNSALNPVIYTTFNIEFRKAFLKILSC
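Cells plated overnight at 1500 cells/well, then exposed to library compounds with dopamine controls for 90 minutes at 37 degrees C. DiscoveRx reagent added for 30–60 minutes at room temperature; luminescence read, quantitative HTS format.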
DT40 TDP1 no CPT – qHTS for Inhibitors of human tyrosyl-DNA phosphodiesterase 1 (TDP1): qHTS in cells in absence of CPT | DT40 Tdp1-/- hTDP1 cells, no CPT, ATP luminescence, 48 h | Potency, µM (doses to about 46.2 µM), without a hit: at the top dose activity change, negative = growth inhibition, actives largely listed as inhibitors | 420,000 tested, 15% active | AID 686978, 2013; note: potency is the fitted concentration of half-maximal effect; % is set by controls: 0 for no effect and ±100 for the full control effect; nearly all actives have a fitted effect of over 55% in size
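Seeded 400 DT40-hTDP1 cells/well (vehicle DMSO, no 20 nM CPT); pinned compounds; ≥48 hr at 37 °C; CellTiter-Glo luminescence as viability measure.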
IL-1B inflam inh – qHTS for Inhibitors of Inflammasome Signaling: IL-1-beta AlphaLISA Primary Screen; THP-1 LPS/ATP IL-1B secretion, AlphaLISA, 16 h; active compounds read low; activity change, % at 57.5 µM; 360,000 tested, 4.7% active; in the data active = activity change below about -50%; inconclusive = mostly about -30% to -49%; note: % is set by controls: 0 for no effect and ±100 for the full control effect
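Secreted IL-1B measured by AlphaLISA bead assay after 16 h compound exposure of THP-1 cells; compounds (final up to 57.5 uM) added 1 h before LPS (250 ng/mL) and ATP (1.25 mM) stimulation; lower signal means less secretion.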
ClpP mod – qHTS Assay for Activators of ClpP; ATP-dependent Clp protease proteolytic subunit (Bacillus subtilis (strain 168)), P80244; purified B. subtilis ClpP, FRET peptide cleavage, 20 min; Potency, µM (highest dose often 57.5 µM), inactives show at the highest dose activity change, negative = active; 340,000 tested, 1.9% active; active = well fitted falling curve with a large enough effect; inconclusive = small, poorly fitted or top-dose-only effect; inactive = no such curve, though single readings can be large or run the other way; note: potency is the fitted concentration of half-maximal effect; the source files actives as falling curves though it sought activators and does not explain the sign; nearly all actives have a fitted effect of over 65% in size
Target sequence (P80244 whole entry, looked up): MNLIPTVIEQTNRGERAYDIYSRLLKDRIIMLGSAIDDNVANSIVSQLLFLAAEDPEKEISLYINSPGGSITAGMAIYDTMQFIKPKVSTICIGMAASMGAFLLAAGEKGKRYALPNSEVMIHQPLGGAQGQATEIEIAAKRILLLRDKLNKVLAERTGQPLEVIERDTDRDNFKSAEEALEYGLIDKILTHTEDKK
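FRET quenching reversal measured ClpP activation: 10 microg/mL B. subtilis ClpP at pH 8 with the FRET-FV decapeptide, read at 430 nm after 320 nm excitation. The 20-min minus 0-min signal was scaled between DMSO/no-enzyme wells and ADEP (5.8 microM final).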
DT40 TDP1 CPT – qHTS for Inhibitors of human tyrosyl-DNA phosphodiesterase 1 (TDP1): qHTS in cells in presence of CPT | chicken DT40 Tdp1-/-;hTDP1 cells + 20 nM CPT, ATP luminescence, 48 h | Potency, µM (top dose mostly 46.2 µM), for inactives: at the highest dose activity change, negative = growth inhibition, most hits filed as inhibitors | 420,000 tested, 12% active | AID 686979, 2013; note: potency is the fitted concentration of half-maximal effect; % is set by controls: 0 for no effect and ±100 for the full control effect; nearly all actives have a fitted effect of over 55% in size
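Cell growth measured by CellTiter-Glo luminescence after a minimum 48 h, 37 C compound exposure with 20 nM CPT in Tdp1-knockout DT40 cells stably expressing hTDP1, seeded 400/well; qHTS titration format.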
D3 ag – qHTS of D3 Dopamine Receptor Agonist: qHTS; 410,000 tested, 0.58% active; max activation, %; D3R DiscoveRx beta-arrestin cells, luminescence, 90 min; D(3) dopamine receptor (Homo sapiens), P35462; in the data active = max activation above about 30%; note: 0% is about no effect
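Cells at 1500/well, incubated overnight, then treated with pinned compounds (dopamine as control) for 90 min at 37 degrees C. DiscoveRx reagent added for 30 - 60 minutes at room temperature; luminescence read.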
* marks the source's active call; other numbers are inactive results; ? = inconclusive; / = no result shown. Unless noted, calls come from the whole dose curve; as a rule, active = well fitted inhibition curve with a large enough effect; inconclusive = small, poorly fitted or top-dose-only effect; inactive = flat fitted curve, though single readings scatter.

SMILES | DRD3 antagonist | DT40 TDP1 no CPT | IL-1B inflam inh | ClpP mod | DT40 TDP1 CPT | D3 ag
CCOc1ccc(NC(=O)Nc2cc(C(C)C)c(O)cc2C)cc1 | -10.3 | ? | -2.9 | / | ? | 1.3
Cc1ccc(CSc2nc3ccncc3[nH]2)cc1 | 18.2 | 14.6µM* | -16.7 | -2.2% | ? | 2.8
Cc1occc1C(=O)NNC(=S)Nc1cccc([N+](=O)[O-])c1 | -108.9* | 23.1µM* | 28.7 | -2.2% | ? | -6.7
CCOC(=O)c1ccc(N2C(=O)c3n[nH]c(-c4ccco4)c3C2c2cccc(OC)c2)cc1 (stereo unspecified) | / | 18.4µM* | / | -6.7% | 23.1µM* | -5.9
COc1cc(CN2CCN(C(O)(c3ccccc3)c3ccccc3)CC2)cc(OC)c1OC | -71.6* | 14.6µM* | -69.3* | / | ? | -23.3
O=C(O)CCC(=O)Nc1ccc(C(=O)OCC(=O)c2ccc(Cl)cc2Cl)cc1 | -5.2 | -7.5% | 2.7 | / | -0.9% | 14.0
Cc1cc(Cl)cc(Cl)c1OCCCCN(C)C | -20.3 | 18.4µM* | 0.0 | -0.1% | ? | -8.7
CC(O)CNCc1ccc(Cl)cc1Cl (stereo unspecified) | 1.4 | -28.7% | 30.1 | / | -6.2% | -5.6
COc1cc(NC(=O)CS(=O)(=O)c2ccccc2)cc(OC)c1OC | 0.0 | -20.8% | -7.8 | 1.6% | -4.5% | -3.3
CCOC(=O)c1cccc(NC(=O)c2cccnc2)c1 | -9.0 | ? | -0.3 | -2.3% | ? | -8.2
O=C(c1ccccc1)c1ccc(OCC(O)CN2CCOCC2)cc1 (stereo unspecified) | -11.6 | -23.2% | -3.9 | -1.1% | -6.2% | 1.7
N#C/C(=C\c1ccc(O)c(O)c1)C(=O)N1CCc2ccccc21 | 8.0 | 20.6µM* | 8.2 | 1.0% | ? | 8.5
N#CC1CC(c2ccccc2)=NN1c1ccccc1[N+](=O)[O-] (stereo unspecified) | -12.5 | -15.2% | ? | / | -6.9% | -1.5
Cc1ccc(C)n1-c1c(C(=O)NCCC(C)C)sc2ncccc12 | / | 18.4µM* | / | 3.0% | 16.4µM* | -4.1
Cc1cc(C(=O)O)ccc1[C@H](N)C(=O)O | / | -18.9% | / | / | -2.0% | /
Cc1ccc2nc(SCC(=O)Nc3ccc(C(N)=O)cc3)[nH]c2c1 | -21.1 | -25.5% | -6.5 | / | 8.5% | -7.3
Cc1cccc(NC(=O)c2cccc(C(=O)Nc3cccc(C)c3)n2)c1 | 2.8 | -21.3% | 37.3 | / | -19.2% | 11.5
Nn1c(SCC(=O)Nc2nccs2)nnc1C1CC1 | 3.1 | 9.3% | 13.1 | -3.4% | -15.2% | -0.1
CC(=O)NC(=S)Nc1ccc(S(=O)(=O)N2CCOCC2)cc1 | 8.1 | -16.9% | -1.7 | / | 15.8% | 3.7
C=C1C=C(C(F)F)n2ncc(C(=O)N3CCN(c4ccccc4)CC3)c2N1 | / | ? | / | 1.8% | 11.2µM* | /
Cc1ccc(OCC(=O)Nc2ccc(S(=O)(=O)NC3=NCCCCC3)cc2)cc1 | 6.3 | -25.0% | -3.0 | -1.6% | ? | 4.4
O=C(NN1C(=O)/C(=C/c2ccc(O)c([N+](=O)[O-])c2)SC1=S)c1ccccc1Cl | -74.3* | -13.0% | -1.8 | / | 5.0% | -30.8
CCOC(=O)c1ccc(-n2c(-c3ccc(C)cc3)c(C)n3c4c(=O)n(C)c(=O)n(C)c4nc23)cc1 | / | / | / | -1.5% | / | 6.6
O=C(CN(C(=O)c1csnn1)c1ccccc1C(F)(F)F)NCc1ccccc1 | -3.6 | -9.1% | -11.9 | / | -20.3% | -0.5
Cc1cc(SCC(=O)OCC(=O)NCC2CCCO2)c(C)cc1Br (stereo unspecified) | 14.3 | ? | 0.0 | 0.8% | -19.8% | -0.2
SMILES | DRD3 antagonist | DT40 TDP1 no CPT | IL-1B inflam inh | ClpP mod | DT40 TDP1 CPT | D3 ag
Clc1ccc(Cn2ncc3c(N4CCOCC4)ncnc32)cc1 | 18.3 | 23.1µM* | -11.2 | 0.8% | ? | 1.3
Cc1cccc(OCC(=O)N2CCN(C(=O)CCC3CCCC3)CC2)c1 | -11.5 | ? | ? | -0.9% | ? | 8.1
Cc1cccc(Cn2ccc(NC(=O)c3ccc4c(c3)OCO4)n2)c1 | 0.3 | -26.5% | -52.5* | -0.6% | 8.1% | 2.6
CC1(C(=O)NC2CCCCCCC2)CCC(=O)N1CCN1CCOCC1 (stereo unspecified) | -5.6 | 6.0% | 7.4 | -2.8% | -2.6% | -1.1
COc1cc2c(-c3ccc(O)cc3)nc3c(c(C)nn3-c3ccccc3)c2cc1OC | 29.2 | 18.4µM* | 22.2 | 8.91µM* | 11.6µM* | 79.7*
OCCC1CN(Cc2nc3ccccc3s2)CCN1C1CCCC1 (stereo unspecified) | 2.6 | -3.1% | 0.0 | -1.4% | -11.9% | -9.9
CNC(=S)N(Cc1cccs1)Cc1cc2cc(OC)c(OC)cc2[nH]c1=O | -21.6 | 18.4µM* | 2.1 | 25.1µM* | ? | 1.6
Fc1ccc(CN2CCSCC2)cc1Br | -61.3* | 0.2% | -19.9 | -1.2% | -8.7% | -35.4
CN(C)c1ccc(C(=O)Nc2nnc(C3=COCCO3)o2)cc1 | 3.6 | ? | -1.8 | / | ? | -4.4
Cc1ccc2nc(-c3ccc(Cl)cc3)c(Cc3ccccc3C(F)(F)F)n2c1 | 4.5 | ? | -11.1 | 3.9% | 25.9µM* | 18.7
CC(=O)Nc1ccc(C(=O)OCC(=O)NCc2cccs2)cc1 | 8.8 | 11.9% | 31.2 | -1.5% | -2.0% | 1.5
CC(C)(C)OC(=O)NCCCC[C@H](NC(=O)c1nc[nH]c1C(=O)NCC(=O)OCc1ccccc1)C(=O)OC(C)(C)C | -1.4 | ? | -0.9 | -0.8% | 14.6µM* | -4.3
CN1CC(=O)N2Cc3[nH]c4ccccc4c3C[C@H]2C1=O | 17.4 | -11.4% | -6.3 | -0.1% | 7.1% | 8.9
O=C(Nc1ccc(S(=O)(=O)N2CCCC2)cc1)C1CCCN1C(=O)c1cccs1 (stereo unspecified) | 6.6 | -18.8% | -2.6 | / | 1.3% | 8.5
CCCC(=O)OCCNc1cc(SCCC(=O)OC)c2nonc2c1[N+](=O)[O-] | 2.9 | ? | -86.2* | 0.5% | 16.4µM* | -0.6
Cc1ccc(C(=O)OCC(=O)NC2CCCCC2)cc1S(=O)(=O)N1CCCCC1 | 6.1 | 0.8% | 15.2 | 0.5% | -3.4% | 2.1
